From PubChem BioAssay (Tox21)
Values without a mark were called inactive. Records with an inconclusive call do not appear. A call without a number means that no potency is given here. Active and inactive are the calls of the source. Unless noted, calls follow the shape of the dose curve; as a rule, active = well fitted curve in the direction sought with a large enough effect in the repeat runs; inconclusive = weak or mixed curves; inactive = no such curve, though single readings can be large; an effect the other way counts as inactive or inconclusive.

Experiments:
[1] = qHTS assay to identify small molecule antagonists of the estrogen receptor alpha (ER-alpha) signaling pathway using the BG1 cell line in the presence of 0.1 nM 17-beta-estradiol - cell viability counter screen (AID 1259241); also: nearly all actives have a fitted effect of over 40% in size
Summary of the method: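 CellTiter-Fluor read (30 min, 37C) on ER-alpha/ERE-luc VM7Luc4E2 cells; 22 hr compound treatment; agonist 0.1 nM E2 final; same-well multiplex.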

[2] = qHTS assay to identify small molecule antagonists of the androgen receptor (AR) signaling pathway using the MDA cell line in the presence of 0.5 nM R1881 - cell viability counter screen (AID 1259242); also: nearly all actives have a fitted effect of over 45% in size
Summary of the method: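 Steps: plate MDA-kb2 cells, rest 5 hr at 37C without CO2; pin in compounds in DMSO; add R1881 to 0.5 nM final; incubate 16 hr; add CellTiter-Fluor, 30 min; read fluorescence.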

[3] = target: Estrogen receptor (Homo sapiens) (UniProt P03372); assay: qHTS assay to identify small molecule antagonists of the estrogen receptor alpha (ER-alpha) signaling pathway using the BG1 cell line in the presence of 0.1 nM 17-beta-estradiol (AID 1259244); also: nearly all actives have a fitted effect of over 50% in size
Estrogen receptor (Homo sapiens), sequence (P03372 whole entry, looked up): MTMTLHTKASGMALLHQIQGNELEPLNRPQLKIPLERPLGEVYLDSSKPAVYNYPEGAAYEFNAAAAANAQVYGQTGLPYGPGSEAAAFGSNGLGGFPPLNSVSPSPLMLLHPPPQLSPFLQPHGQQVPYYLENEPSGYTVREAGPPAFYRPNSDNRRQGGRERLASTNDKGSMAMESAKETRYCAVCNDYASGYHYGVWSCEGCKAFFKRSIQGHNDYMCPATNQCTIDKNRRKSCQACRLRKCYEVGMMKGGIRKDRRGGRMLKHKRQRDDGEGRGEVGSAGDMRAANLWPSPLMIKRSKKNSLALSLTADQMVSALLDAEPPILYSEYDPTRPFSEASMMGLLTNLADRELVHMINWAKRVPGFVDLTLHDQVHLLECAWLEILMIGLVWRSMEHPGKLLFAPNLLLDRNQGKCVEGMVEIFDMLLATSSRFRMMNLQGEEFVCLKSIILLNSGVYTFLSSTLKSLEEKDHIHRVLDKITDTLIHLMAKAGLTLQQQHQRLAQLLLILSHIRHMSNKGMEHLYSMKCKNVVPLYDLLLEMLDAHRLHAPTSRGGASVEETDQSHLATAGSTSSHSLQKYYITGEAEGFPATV
Summary of the method: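 Antagonist mode: compounds in DMSO are pinned onto VM7Luc4E2 reporter cells, 0.1 nM final 17beta-estradiol is added, and after 22 h at 37C luciferase luminescence is measured with ONE-Glo.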

[4] = qHTS assay to identify small molecule phospholipidosis (PLD) inducers (AID 1259344; active = well fitted curve in the direction sought with a large enough effect; an effect the other way counts as inactive or inconclusive)
Summary of the method: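 Accumulated phospholipid, stained red by LipidTOX during 24 h compound treatment of HepG2 cells at 37 C, is quantified from images as pit number and intensity, normalised per cell using Hoechst-stained nuclei.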

[5] = qHTS assay to identify small molecule HDAC inhibitors (AID 1259364);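 also: wild-type HCT-116 cells with endogenous class I/II HDAC activity; top concentration of the series differs between compounds; nearly all actives have a fitted effect of over 45% in size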
Summary of the method: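 Cells (HCT-116, wild type) are seeded at 1,500 per well, incubated overnight, treated with compound in DMSO for 2 hr, then developed with HDAC-Glo I/II reagent for 30 min at room temperature.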

[6] = qHTS assay to identify small molecule HDAC inhibitors - cell viability counter screen (AID 1259365); also: series mostly up to about 92 µM; nearly all actives have a fitted effect of over 50% in size
Summary of the method: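 To flag cytotoxic hits, 1,500 wild-type HCT-116 cells per well, plated the day before, receive test compounds for 2hr at 37 C before CellTiter-Glo reagent and a luminescence read.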

[7] = qHTS assay to identify small molecule agonists of the sonic hedgehog signaling (Shh) pathway - cell viability counter screen (AID 1259366); also: nearly all actives have a fitted effect of over 50% in size; also: potency is read from the fitted curve at half-maximal effect
Summary of the method: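 Fluorescence from CellTiter-Fluor reports live cells in this counter screen. NIH/3T3-derived Gli1-Luc reporter cells receive test compounds for 24hr at 37C; reagent goes in at 23hr.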

[8] = qHTS assay to identify small molecule antagonists of the sonic hedgehog signaling (Shh) pathway - cell viability counter screen (AID 1259367); also: nearly all actives have a fitted effect of over 55% in size; also: potency is read from the fitted curve at half-maximal effect
Summary of the method: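 CellTiter-Fluor signal in conditioned medium-stimulated 3T3 Gli1-Luc cells, 23 hr compound exposure, 37C.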

[9] = qHTS assay to identify small molecule agonists of the sonic hedgehog signaling (Shh) pathway (AID 1259368; calls by dose curve;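 also: NIH/3T3-derived 3T3Gli1-Luc cells carrying a stable Gli1-driven firefly luciferase reporter; series mostly up to about 92 µM; nearly all actives have a fitted effect of over 15% in size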)
Summary of the method: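 Cells of a mouse NIH/3T3 clone stably expressing luciferase under the Gli1 transcriptional response element are exposed to test chemicals for 24 hr at 37 C. Pathway activation is detected as a rise in luminescence.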

[10] = qHTS assay to identify small molecule antagonists of the sonic hedgehog signaling (Shh) pathway (AID 1259369; calls by dose curve; also: nearly all actives have a fitted effect of over 45% in size)
Summary of the method: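 Cells are plated and held 4hr at 37 C, compounds (DMSO) are pinned in, conditioned medium is added to stimulate the pathway, and after 24hr luciferase reagent is added for 30min before luminescence is read.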

[11] = target: Estrogen receptor beta (Homo sapiens) (UniProt Q92731); assay: qHTS assay to identify small molecule agonists of the estrogen receptor beta (ER-beta) signaling pathway (AID 1259377; active = well fitted activation curve with a large enough effect in the signal ratio in the repeat runs, not every such curve was filed as active; the % refers to the signal ratio)
Estrogen receptor beta (Homo sapiens), sequence (Q92731 whole entry, looked up): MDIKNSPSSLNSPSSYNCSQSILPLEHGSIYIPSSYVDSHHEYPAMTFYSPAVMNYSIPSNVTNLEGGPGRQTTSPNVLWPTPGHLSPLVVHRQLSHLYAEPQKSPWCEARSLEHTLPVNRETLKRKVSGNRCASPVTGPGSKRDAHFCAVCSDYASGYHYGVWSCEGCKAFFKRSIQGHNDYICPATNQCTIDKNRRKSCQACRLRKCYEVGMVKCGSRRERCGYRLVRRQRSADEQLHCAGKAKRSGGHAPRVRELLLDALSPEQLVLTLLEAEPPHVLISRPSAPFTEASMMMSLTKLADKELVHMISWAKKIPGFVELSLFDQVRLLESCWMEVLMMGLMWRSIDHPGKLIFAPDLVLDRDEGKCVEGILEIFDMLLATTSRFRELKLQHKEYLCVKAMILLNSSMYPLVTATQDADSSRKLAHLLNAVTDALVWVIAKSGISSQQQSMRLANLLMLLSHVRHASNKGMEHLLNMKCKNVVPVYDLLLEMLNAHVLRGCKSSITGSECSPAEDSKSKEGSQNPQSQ
Summary of the method: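 Screening used GripTite ER-beta-UAS-bla cells held in 2% charcoal-stripped FBS medium. After overnight (16 hr) compound incubation at 37C, beta-lactamase activity was detected with a FRET substrate by fluorescence.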

[12] = target: Estrogen receptor beta (Homo sapiens) (UniProt Q92731); assay: qHTS assay to identify small molecule antagonists of the estrogen receptor beta (ER-beta) signaling pathway (AID 1259378; active = well fitted inhibition curve with a large enough effect in the signal ratio in the repeat runs, not every such curve was filed as active; the % refers to the signal ratio)
Summary of the method: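 Antagonist mode: compounds added to beta-lactamase reporter HEK293T ER-beta-UAS cells stimulated with E2 (1nM final), 16 hr at 37C. LiveBLAzer B/G FRET substrate, 2 hours room temperature, fluorescence read-out.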

[13] = qHTS assay to identify small molecule agonists of the androgen receptor (AR) signaling pathway in the presence of an antagonist - cell viability counter screen (AID 1259379);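 also: MDA-kb2 human breast cancer cells carrying an MMTV luciferase reporter; series mostly up to about 92 µM; nearly all actives have a fitted effect of over 25% in size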
Summary of the method: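 Cytotoxicity is assessed by CellTiter-Fluor in MDA-kb2 cells carrying an MMTV-driven luciferase reporter. Cells receive 3.0uM nilutamide plus compounds at 15 concentrations and incubate 16 hr at 37C without CO2 before fluorescence reading.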

[14] = qHTS assay to identify small molecule agonists of the estrogen receptor beta (ER-beta) signaling pathway - cell viability counter screen (AID 1259380); also: nearly all actives have a fitted effect of over 30% in size
Summary of the method: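 Cytotoxicity is measured in parallel with the reporter screen: after 16 hr compound exposure at 37C and a 2 hr LiveBLAzer step, CellTiter-Glo is added to the same ER-beta-UAS-bla HEK293T wells and luminescence read after 30 min.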

[15] = qHTS assay to identify small molecule antagonists of the estrogen receptor beta (ER-beta) signaling pathway - cell viability counter screen (AID 1259382);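 also: HEK293T cells carrying ER-beta-UAS-bla reporter stimulated with estradiol; series mostly up to about 92 µM; nearly all actives have a fitted effect of over 55% in size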
Summary of the method: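 Cytotoxicity counter screen multiplexed with the beta-lactamase antagonist assay: GripTite HEK293T ER-beta-bla cells were treated 16 hr with test chemicals in the presence of 1nM 17-beta-estradiol, and viability was measured by CellTiter-Glo.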

[16] = qHTS assay to identify small molecule agonists or antagonists of the thyroid stimulating hormone receptor (TSHR) signaling pathway - wild type cell line counter screen (AID 1259384; calls by dose curve)
Summary of the method: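 Counter screen in untransfected Hek293: compounds (15-point titration, triplicate) plus phosphodiesterase inhibitor Ro20-1724 added after 18 h plating; 30 min RT. Intracellular cAMP via competitive d2/cryptate immunoassay, 1 h incubation.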

[17] = target: Androgen receptor (Homo sapiens) (UniProt P10275); assay: qHTS assay to identify small molecule antagonists of the androgen receptor (AR) signaling pathway using the MDA cell line in the presence of 0.5 nM R1881 (AID 1259243); also: nearly all actives have a fitted effect of over 50% in size
Androgen receptor (Homo sapiens), sequence (P10275 whole entry, looked up): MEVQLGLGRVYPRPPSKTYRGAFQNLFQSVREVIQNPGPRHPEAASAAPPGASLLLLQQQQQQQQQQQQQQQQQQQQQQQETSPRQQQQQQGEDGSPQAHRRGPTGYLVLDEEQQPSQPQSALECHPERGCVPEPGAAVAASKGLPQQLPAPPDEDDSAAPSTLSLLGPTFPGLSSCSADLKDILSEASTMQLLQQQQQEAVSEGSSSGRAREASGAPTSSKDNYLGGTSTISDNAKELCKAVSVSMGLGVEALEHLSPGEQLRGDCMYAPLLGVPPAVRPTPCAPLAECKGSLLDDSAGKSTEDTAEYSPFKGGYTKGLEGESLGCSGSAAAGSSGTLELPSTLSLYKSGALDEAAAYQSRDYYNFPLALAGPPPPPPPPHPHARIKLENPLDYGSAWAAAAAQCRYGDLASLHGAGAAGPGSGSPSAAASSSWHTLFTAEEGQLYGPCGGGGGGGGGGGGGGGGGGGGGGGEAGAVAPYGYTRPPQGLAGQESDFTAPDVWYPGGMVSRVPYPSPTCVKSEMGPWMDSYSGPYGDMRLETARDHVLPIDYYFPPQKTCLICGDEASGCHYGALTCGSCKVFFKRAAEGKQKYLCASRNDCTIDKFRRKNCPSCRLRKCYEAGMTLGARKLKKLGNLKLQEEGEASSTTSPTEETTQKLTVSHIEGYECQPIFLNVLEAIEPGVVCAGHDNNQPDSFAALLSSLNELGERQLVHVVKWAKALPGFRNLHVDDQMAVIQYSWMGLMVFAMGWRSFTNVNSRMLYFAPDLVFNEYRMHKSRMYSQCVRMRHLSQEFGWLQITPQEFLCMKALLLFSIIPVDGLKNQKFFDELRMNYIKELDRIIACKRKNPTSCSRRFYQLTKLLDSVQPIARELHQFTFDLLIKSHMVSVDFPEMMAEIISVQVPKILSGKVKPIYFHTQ
Summary of the method: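 Stably transfected MDA-kb2 cells express luciferase from an MMTV promoter bearing both AR and GR response elements. Compounds plus 0.5 nM R1881 (final) were incubated 16 hr at 37C without CO2, then luminescence measured.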

[18] = target: Androgen receptor (Homo sapiens) (UniProt P10275); assay: qHTS assay to identify small molecule agonists of the androgen receptor (AR) signaling pathway in the presence of an antagonist (AID 1259381; calls by dose curve; also: nearly all actives have a fitted effect of over 15% in size)
Summary of the method: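 Agonist-mode confirmation screen: human MDA-kb2 cells stably expressing luciferase under an MMTV promoter bearing AR and GR response elements, co-treated with 3.0uM nilutamide (final). Luminescence measured after 16hr compound incubation.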

[19] = target: Estrogen receptor (Homo sapiens) (UniProt P03372); assay: qHTS assay to identify small molecule agonists of the estrogen receptor alpha (ER-alpha) signaling pathway in the presence of an antagonist (AID 1259383; calls by dose curve; also: top concentration of the series differs between compounds; nearly all actives have a fitted effect of over 15% in size)
Summary of the method: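 Agonist-mode confirmation in the presence of the ER antagonist ICI-182,780 at 10.0nM final. Breast-derived VM7Luc4E2 reporter cells were exposed to compounds for 22hr, and ERE-driven luciferase was quantified by luminescence.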

Cc1ccsc1/C=C/C1=NCCCN1C
Potency [1]: inactive | outcome [2]: inactive | Potency [3]: inactive | outcome [4]: inactive | Potency [5]: inactive | outcome [6]: inactive | Potency [7]: inactive | Potency [8]: inactive | outcome [9]: inactive | Potency [10]: inactive | Potency [11]: inactive | outcome [12]: inactive | Potency [13]: inactive | Potency [14]: inactive | outcome [15]: inactive | outcome [16]: inactive

CC(S)C(=O)NCC(=O)O (centres undefined)
Potency [1]: inactive | outcome [2]: inactive | Potency [17]: inactive | outcome [4]: inactive | Potency [5]: inactive | outcome [6]: inactive | Potency [7]: inactive | Potency [8]: inactive | outcome [9]: inactive | Potency [10]: inactive | Potency [11]: inactive | outcome [12]: inactive | Potency [13]: inactive | Potency [14]: inactive | Potency [18]: inactive | outcome [15]: inactive | outcome [16]: inactive

CCc1ccc(C=O)cc1
Potency [1]: inactive | outcome [2]: inactive | Potency [5]: inactive | outcome [6]: inactive | Potency [7]: inactive | Potency [8]: inactive | outcome [9]: inactive | Potency [10]: inactive | Potency [13]: inactive | Potency [14]: inactive | outcome [15]: inactive | outcome [16]: inactive

COc1ccc2c(c1OC)C(=O)O[C@@H]2[C@H]1c2c(cc3c(c2OC)OCO3)CCN1C
outcome [2]: inactive | outcome [4]: inactive | Potency [5]: inactive | outcome [6]: inactive | Potency [7]: 2110 nM (active) | Potency [8]: 3350 nM (active) | outcome [9]: inactive | Potency [14]: inactive | outcome [15]: inactive | outcome [16]: inactive

O=S(O)(O)=S
activity change, negative = cytotoxicity [1]: 6.4% [at 8.39 µM] | viability change, negative = cytotoxic [2]: -0.767% [at 8.39 µM] | activity change, negative = inhibition [3]: 19% [at 8.39 µM] | activity change, negative = inhibition [5]: 3.04% [at 8.39 µM] | activity change, negative = cytotoxicity [6]: 0.217% [at 8.39 µM] | viability change, negative = cytotoxic [7]: -0.643% [at 8.39 µM] | viability change, negative = cytotoxic [8]: 1.07% [at 8.39 µM] | activity change [9]: -0.163% [at 8.39 µM] | activity change, negative = inhibition [10]: 0.751% [at 8.39 µM] | activity, negative = inhibition [12]: 6.44% [at 8.39 µM] | activity change, negative = cytotoxicity [13]: 1.18% [at 8.39 µM] | activity change, negative = cytotoxicity [14]: -9.09% [at 8.39 µM] | activity change, negative = cytotoxicity [15]: 4.48% [at 8.39 µM] | activation [19]: 0.31% [at 8.39 µM] | cAMP activity change [16]: 0.958% [at 8.39 µM]

CC1=C(C(=O)O)N2C(=O)[C@@H](NC(=O)[C@H](N)c3ccc(O)cc3)[C@H]2SC1
Potency [1]: inactive | outcome [2]: inactive | outcome [4]: inactive | Potency [5]: inactive | outcome [6]: inactive | Potency [7]: inactive | Potency [8]: inactive | outcome [9]: inactive | Potency [10]: inactive | Potency [11]: inactive | outcome [12]: inactive | Potency [13]: inactive | outcome [15]: inactive | outcome [16]: inactive

CCOCCOCCOCC
Potency [1]: inactive | outcome [2]: inactive | Potency [5]: inactive | outcome [6]: inactive | Potency [7]: inactive | Potency [8]: inactive | outcome [9]: inactive | Potency [10]: inactive | Potency [11]: inactive | outcome [12]: inactive | Potency [13]: inactive | Potency [14]: inactive | outcome [15]: inactive

O=C(OCC1(COC(=O)c2cccnc2)CCCC(COC(=O)c2cccnc2)(COC(=O)c2cccnc2)C1O)c1cccnc1
Potency [1]: inactive | outcome [2]: inactive | outcome [4]: inactive | Potency [5]: inactive | outcome [6]: inactive | outcome [9]: inactive | Potency [10]: inactive | Potency [13]: inactive | Potency [14]: inactive | outcome [15]: inactive | outcome [16]: inactive

CC(=O)NCCCCCC(=O)O
outcome [2]: inactive | Potency [3]: inactive | outcome [4]: inactive | Potency [5]: inactive | outcome [6]: inactive | Potency [7]: inactive | Potency [8]: inactive | outcome [9]: inactive | Potency [10]: inactive | Potency [11]: inactive | outcome [12]: inactive | Potency [13]: inactive | Potency [14]: inactive | outcome [15]: inactive | outcome [19]: inactive | outcome [16]: inactive
